The source of these data is the antibiotic and cytotoxicity screens of Wong et al. (2023).

Among all 39,000 compounds or so, about 3,300 (8.5%) were called active. The sample as a whole holds a higher share of actives than the screen did.

The subject of the assay is HepG2. Put plainly: cytotoxicity call (relative viability < 0.9). The note with it: 10 µM.
For `C[C@@H]1CN([C@H](C)CO)C(=O)c2cc(C#Cc3cccc(F)c3)cnc2O[C@@H]1CN(C)Cc1ccccn1`, the cytotoxicity call is “inactive”.

Turning to `C[C@H]1CCCCO[C@H](CN(C)Cc2ccc(C(F)(F)F)cc2)[C@@H](C)CN([C@@H](C)CO)C(=O)c2cc(NC(=O)CCCN(C)C)ccc2O1`, the cytotoxicity call is “active”.

Regarding `CC(C)CNC(=O)C(=O)NC(C)C`, the cytotoxicity call is “inactive”. Consider `Nc1ccn([C@@H]2O[C@H](CO)[C@@H](O)C2(F)F)c(=O)n1`, for which the cytotoxicity call is “inactive”. Consider `N[C@@H](CCO)c1cccc(Cl)c1`, for which the cytotoxicity call is “inactive”. The result for `COc1ccc(S(=O)(=O)N(C)C[C@H]2Oc3c(NC(=O)c4ccncc4)cccc3C(=O)N([C@H](C)CO)C[C@@H]2C)cc1` reads “inactive”; that for `COCC(=O)Nc1ccc2c(c1)C(=O)N(C)C[C@@H](OC)[C@@H](C)CN(C(=O)c1ccccc1F)[C@@H](C)CO2`, “inactive”. The result for `Cc1noc(C)c1NC(=O)N(C)C[C@@H]1Oc2c(NC(=O)c3ccc(-c4nccs4)cc3)cccc2C(=O)N([C@@H](C)CO)C[C@@H]1C` reads “inactive”; that for `C[C@@H]1CN([C@@H](C)CO)C(=O)c2cc(NS(=O)(=O)c3ccc(Cl)cc3)ccc2O[C@@H](C)CCCCO[C@@H]1CN(C)C(=O)Nc1cccc2ccccc12`, “inactive”.

Consider `CC(C)(C)C1CCC(OC[C@@H](O)CN2CCC(CN3C(=O)c4cccc5cccc(c45)C3=O)CC2)CC1` (some centres undefined), for which the cytotoxicity call is “active”. As for `COc1ccc(S(=O)(=O)Nc2cccc3c2O[C@H](CN(C)S(=O)(=O)c2ccc(OC)cc2)[C@H](C)CN([C@H](C)CO)C3=O)cc1`, the cytotoxicity call was “inactive”. The result for `C[C@@H]1CCCCO[C@@H](CN(C)C(=O)c2ccccc2)[C@H](C)CN([C@H](C)CO)C(=O)c2cc(NS(=O)(=O)c3ccc(Cl)cc3)ccc2O1` reads “inactive”; that for `C[C@H]1CN([C@@H](C)CO)C(=O)Cc2cc(NC(=O)Nc3cc(Cl)cc(Cl)c3)ccc2O[C@H]1CN(C)S(=O)(=O)c1ccc(Oc2ccccc2)cc1`, “active”. Consider `O=C1NCc2ccccc21`, for which the cytotoxicity call is “inactive”.

In the case of `Cc1noc(C)c1S(=O)(=O)N(C)C[C@@H]1OCCCC[C@@H](C)Oc2ccc(NC(=O)Nc3ccc(C(F)(F)F)cc3)cc2C(=O)N([C@H](C)CO)C[C@H]1C`, the cytotoxicity call was “inactive”. Then `C[C@@H]1CCCCO[C@@H](CN(C)C(=O)Nc2ccccc2)[C@H](C)CN([C@@H](C)CO)C(=O)c2cc(NS(=O)(=O)c3cccs3)ccc2O1`, with “inactive”; and `CNC(=O)c1ccc(CO)cc1`, with “inactive”. `C[C@H](CO)N1C[C@H](C)[C@@H](CN(C)Cc2ccc(Cl)c(Cl)c2)Oc2c(NC(=O)Nc3ccc(C(F)(F)F)cc3)cccc2C1=O`: the cytotoxicity call is “active”.

As for `C[C@@H]1CN([C@H](C)CO)C(=O)c2c(c3ccccc3n2C)-c2ccccc2CO[C@H]1CN(C)C(=O)Nc1cccc(C(F)(F)F)c1`, the cytotoxicity call is “inactive”. Then `CC(C)(C)[S@@](=O)N1Cc2cc(C(=O)NCC(F)(F)F)nc(-c3cccc(-c4cccc(F)c4)c3)c2[C@H]1CCO`, with “inactive”; and `Cc1ccc(S(=O)(=O)Nc2ccc3c(c2)C(=O)N([C@@H](C)CO)C[C@@H](C)[C@H](CN(C)C(=O)NC2CCCCC2)OCCCC[C@H](C)O3)cc1`, with “inactive”; and `CO[C@H]1CN(C)C(=O)c2cc(NC(=O)C3CCOCC3)ccc2OC[C@@H](C)N(Cc2cccnc2)C[C@@H]1C`, with “inactive”.

As for `COc1ccc(S(=O)(=O)Nc2ccc3c(c2)C(=O)N([C@H](C)CO)C[C@@H](C)[C@H](CN(C)Cc2ccccc2)OCCCC[C@@H](C)O3)cc1`, the cytotoxicity call was “inactive”. Then `C[C@H]1CN([C@@H](C)CO)C(=O)c2cc(NC(=O)CCCN(C)C)ccc2O[C@@H]1CN(C)Cc1ccc2c(c1)OCO2`, with “inactive”; and `C[C@H](CO)N1C[C@H](C)[C@@H](CN(C)C(=O)Nc2ccc(C(F)(F)F)cc2)Oc2ccc(NC(=O)CCCCCC(=O)Nc3ccccc3N)cc2C1=O`, with “inactive”.

In the case of `C[C@@H]1CN([C@@H](C)CO)C(=O)Cc2cc(NC(=O)Nc3ccccc3)ccc2O[C@H]1CN(C)Cc1ccc(Oc2ccccc2)cc1`, the cytotoxicity call was “inactive”. For the compound `C[C@H]1CN([C@@H](C)CO)C(=O)c2cc(NC(=O)Cc3cn(C)c4ccccc34)ccc2O[C@@H]1CN(C)Cc1ccc(C(=O)Nc2ccccc2N)cc1`, the cytotoxicity call is “inactive”. The result for `C[C@H]1CN([C@@H](C)CO)C(=O)c2cccc(NC(=O)c3cnccn3)c2O[C@H]1CN(C)Cc1ccccc1` reads “inactive”; that for `C[C@H](CO)N1C[C@H](C)[C@H](CN(C)Cc2ccc(C(F)(F)F)cc2)OCc2ccccc2-c2c(n(C)c3ccccc23)C1=O`, “inactive”. Then `C[C@H]1CN([C@@H](C)CO)C(=O)Cc2cc(NC(=O)Nc3ccc(F)cc3)ccc2O[C@@H]1CN(C)Cc1ccc(-c2ccccc2)cc1`, with “active”; and `C[C@H]1CN([C@@H](C)CO)C(=O)Cc2cc(NC(=O)Nc3cccc4ccccc34)ccc2O[C@H]1CN(C)CC1CCCCC1`, with “active”; and `COc1cccc(NC(=O)N[C@@H]2CC[C@@H](CC(=O)N3CCN(C)CC3)O[C@@H]2CO)c1`, with “active”. With `CO[C@@H]1CN(C)C(=O)c2ccc(NC(=O)CC(F)(F)F)cc2OC[C@@H](C)N(C(=O)C2CCOCC2)C[C@@H]1C`, the cytotoxicity call was “inactive”. With `Cc1cc(OCCCS(C)(=O)=O)cc(C)c1-c1cccc(COc2ccc3c(c2)OC[C@H]3CC(=O)O)c1`, the cytotoxicity call was “active”.

Regarding `C[C@@H]1CN([C@H](C)CO)C(=O)c2cc(NC(=O)Nc3ccc(F)cc3)ccc2O[C@H]1CN(C)Cc1ccc(C(F)(F)F)cc1`, the cytotoxicity call is “active”. Then `COc1ccccc1CNC(=O)C[C@H]1C[C@@H]2c3cc(NS(=O)(=O)c4ccc(F)cc4)ccc3O[C@@H]2[C@@H](CO)O1`, with “inactive”. Then `O=C(CCCCCCC(=O)Nc1ccc([C@H]2O[C@@H](CSc3ccncc3)C[C@@H](c3ccccc3)O2)cc1)NO`, with “inactive”. The result for `C[C@H]1CCCCO[C@H](CN(C)S(=O)(=O)c2ccc(F)cc2)[C@@H](C)CN([C@@H](C)CO)C(=O)c2cc(NC(=O)Nc3ccc(F)cc3)ccc2O1` reads “inactive”; that for `O=C(C[C@@H]1C=C[C@H](NS(=O)(=O)c2ccccc2F)[C@@H](CO)O1)NCCCN1CCOCC1`, “inactive”.

As to `C[C@H](CO)N1C[C@H](C)[C@@H](CN(C)C(=O)NC2CCCCC2)Oc2c(NC(=O)c3cnccn3)cccc2C1=O`, the cytotoxicity call was “inactive”. The result for `COc1ccc(S(=O)(=O)Nc2ccc3c(c2)CC(=O)N([C@H](C)CO)C[C@H](C)[C@@H](CN(C)Cc2ccc(Oc4ccccc4)cc2)O3)cc1` reads “inactive”. Then `Clc1ccc2c(c1)[C@H]1C=CC[C@@H]1[C@@H](c1ccccc1)N2`, with “inactive”; and `C[C@@H]1CN([C@@H](C)CO)C(=O)Cc2cc(NS(=O)(=O)c3cccs3)ccc2O[C@H]1CN(C)S(=O)(=O)c1cccs1`, with “inactive”.

`C[C@@H]1CN([C@@H](C)CO)C(=O)c2cccc(NS(=O)(=O)c3ccccc3)c2O[C@H]1CN(C)S(=O)(=O)c1cn(C)cn1`: the cytotoxicity call is “inactive”. Then `C[C@@H]1CN([C@@H](C)CO)C(=O)c2cccc(NC(=O)c3cnccn3)c2O[C@H]1CN(C)CC1CCCCC1`, with “inactive”.

Regarding `COc1ccc(S(=O)(=O)N(C)C[C@H]2Oc3c(cccc3N(C)C)C(=O)N([C@@H](C)CO)C[C@@H]2C)cc1`, the cytotoxicity call is “inactive”. Then `N[C@H](c1ccc2c(c1)OCCO2)c1ccco1`, with “inactive”; and `C=CCOC(=O)[C@@H]1[C@@H]2C=C[C@@]3(O2)[C@@H]1C(=O)N(CCCCCCO)[C@H]3C(=O)N(CC=C)Cc1ccccc1`, with “active”; and `CC#CCn1c(N2CCC[C@@H](N)C2)nc2c1c(=O)n(Cc1nc(C)c3ccccc3n1)c(=O)n2C`, with “active”. Then `C[C@@H]1CN([C@H](C)CO)C(=O)c2cc(NC(=O)CCC(F)(F)F)ccc2O[C@H]1CN(C)Cc1ccc(-c2ccccc2)cc1`, with “active”; and `COS(=O)(=O)[O-].COc1cc(N)cn[n+]1-c1ccccc1`, with “active”; and `C[C@@H]1CN([C@@H](C)CO)C(=O)c2cc(NC(=O)Nc3ccc(C(F)(F)F)cc3)ccc2O[C@@H]1CN(C)S(C)(=O)=O`, with “inactive”. On to `Cc1noc(C)c1S(=O)(=O)NC(C)C`, for which the cytotoxicity call was “inactive”. The result for `Cn1c([N+](=O)[O-])cnc1COC(N)=O` reads “inactive”; that for `COc1ccc(NC(=O)N(C)C[C@@H]2Oc3ccc(NS(C)(=O)=O)cc3C(=O)N([C@H](C)CO)C[C@@H]2C)cc1`, “inactive”. Take `COc1ccc(S(=O)(=O)N(C)C[C@H]2OCCCC[C@H](C)Oc3ccc(NC(=O)Nc4ccc(C(F)(F)F)cc4)cc3C(=O)N([C@@H](C)CO)C[C@H]2C)cc1`: the cytotoxicity call was “inactive”. Then `C[C@@H](Oc1ccccc1Cl)c1nc2ccc(Cl)cc2[nH]1`, with “inactive”; and `C[C@@H]1O[C@@H](OC[C@H]2O[C@@H](Oc3c(-c4ccc(O)cc4)oc4cc(O)cc(O)c4c3=O)[C@H](O)[C@@H](O)[C@@H]2O)[C@H](O)[C@H](O)[C@H]1O`, with “inactive”; and `CC(C)(C)CC(C)(C)c1ccc(O)c(Cc2ccc(Cl)cc2Cl)c1`, with “active”.

On to `NCc1nnc2n1CCCCC2`, for which the cytotoxicity call was “inactive”.

On to `C[C@@H]1CN([C@H](C)CO)C(=O)c2cc(NC(=O)C3CCCCC3)ccc2O[C@@H](C)CCCCO[C@@H]1CN(C)Cc1ccc2c(c1)OCO2`, for which the cytotoxicity call was “active”. Then `NC(=O)NN=Cc1ccc([N+](=O)[O-])o1`, with “active”; and `C[C@H](CO)N1C[C@H](C)[C@@H](CN(C)C(=O)Nc2cccc3ccccc23)OCCCC[C@H](C)Oc2ccc(NC(=O)CCC(F)(F)F)cc2C1=O`, with “active”.

For `Nc1oncc1-c1ccc(Cl)cc1`, the cytotoxicity call is “inactive”.
